# Laboratory results published in the supplement of paper PMC7595190.
# Counter-ions that a name gives are not always drawn. Values without a mark were called inactive.
# Columns and labels:
# Assay in all cases: CellTox Green cytotoxicity fluorescence relative to DMSO vehicle (fold of vehicle RFU); higher = more cell death (loss of membrane integrity), active = 2 or more
# CMK = tested on: CMK
# Summary of the method: (§1)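 Values are cytotoxicity, read as fluorescence from loss of membrane integrity and expressed as fold of the DMSO vehicle. MV4-11, CMK and Kasumi-1 cells at 4.0 × 10^4 per well received CellTox Green reagent at seeding and single Selleckchem apoptosis library compounds at final 0.01, 0.1 and 1 µM (vehicle 0.1% DMSO). Plates were incubated at 37 °C, 5% CO2 and read at 24, 48 and 72 h.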
# Kasumi-1 = tested on: Kasumi-1
# Summary of the method: as §1
# MV4-11 = tested on: MV4-11
# Summary of the method: as §1
Structure (SMILES),"CellTox Green cytotoxicity fluorescence (CMK; 0.01 µM, 24 h)","CellTox Green cytotoxicity fluorescence (CMK; 0.01 µM, 48 h)","CellTox Green cytotoxicity fluorescence (CMK; 0.01 µM, 72 h)","CellTox Green cytotoxicity fluorescence (CMK; 0.1 µM, 24 h)","CellTox Green cytotoxicity fluorescence (CMK; 0.1 µM, 48 h)","CellTox Green cytotoxicity fluorescence (CMK; 0.1 µM, 72 h)","CellTox Green cytotoxicity fluorescence (CMK; 1 µM, 24 h)","CellTox Green cytotoxicity fluorescence (CMK; 1 µM, 48 h)","CellTox Green cytotoxicity fluorescence (CMK; 1 µM, 72 h)","CellTox Green cytotoxicity fluorescence (Kasumi-1; 0.01 µM, 24 h)","CellTox Green cytotoxicity fluorescence (Kasumi-1; 0.01 µM, 48 h)","CellTox Green cytotoxicity fluorescence (Kasumi-1; 0.01 µM, 72 h)","CellTox Green cytotoxicity fluorescence (Kasumi-1; 0.1 µM, 24 h)","CellTox Green cytotoxicity fluorescence (Kasumi-1; 0.1 µM, 48 h)","CellTox Green cytotoxicity fluorescence (Kasumi-1; 0.1 µM, 72 h)","CellTox Green cytotoxicity fluorescence (Kasumi-1; 1 µM, 24 h)","CellTox Green cytotoxicity fluorescence (Kasumi-1; 1 µM, 48 h)","CellTox Green cytotoxicity fluorescence (Kasumi-1; 1 µM, 72 h)","CellTox Green cytotoxicity fluorescence (MV4-11; 0.01 µM, 24 h)","CellTox Green cytotoxicity fluorescence (MV4-11; 0.01 µM, 48 h)","CellTox Green cytotoxicity fluorescence (MV4-11; 0.01 µM, 72 h)","CellTox Green cytotoxicity fluorescence (MV4-11; 0.1 µM, 24 h)","CellTox Green cytotoxicity fluorescence (MV4-11; 0.1 µM, 48 h)","CellTox Green cytotoxicity fluorescence (MV4-11; 0.1 µM, 72 h)","CellTox Green cytotoxicity fluorescence (MV4-11; 1 µM, 24 h)","CellTox Green cytotoxicity fluorescence (MV4-11; 1 µM, 48 h)","CellTox Green cytotoxicity fluorescence (MV4-11; 1 µM, 72 h)"
CCN(CC)CCNC(=O)c1c(C)[nH]c(/C=C2\C(=O)Nc3ccc(F)cc32)c1C [Sunitinib],1.02,1.01,0.896,1,0.997,0.964,1.05,1.16,1.04,0.988,1.01,1.11,1.03,1.15,1.18,1.08,1.32,1.45,1.02,1.06,1.04,1.09,1.42,1.78,1.11,1.44,1.72
COc1cc(C(=O)N2CCC(N3CCN(C)CC3)CC2)ccc1Nc1ncc2c(n1)N(C)c1ccccc1C(=O)N2C,0.941,0.923,0.891,0.97,0.967,0.941,1.16,1.89,1.71,1.05,1.01,1.01,0.99,0.983,1,1.03,1.33,1.61,1.02,1.01,1.02,1.02,1.03,1.08,1.02,1.29,1.62
O=C(COc1ccc(Cl)cc1)NC1CCC(NC(=O)COc2ccc(Cl)cc2)CC1 (stereo unspecified),0.999,0.971,0.929,0.975,0.97,0.973,0.971,1.02,1.01,1.02,0.993,0.987,0.991,0.965,0.954,0.966,0.962,0.961,0.993,0.994,0.983,1.01,1.02,1.01,0.994,1.01,0.992
CNC(=O)c1ccc(Nc2ncc(C(F)(F)F)c(NCc3nccnc3N(C)S(C)(=O)=O)n2)cc1 [Defactinib],0.942,0.942,0.941,0.923,0.931,0.915,0.945,1.01,0.889,0.961,0.964,0.942,0.955,0.958,0.956,0.931,0.985,0.991,0.944,0.943,0.952,0.955,0.991,1.01,1,1.12,1.29
CCC(CC)n1ccc2c(C(=O)NCc3c(C)cc(C)[nH]c3=O)cc(C#N)cc21,0.768,0.767,0.8,,,,,,,,,,0.942,0.956,0.925,1.01,0.971,0.978,0.856,0.857,0.869,,,,,,
COc1c/c(=C2\C=c3ccccc3=N2)[nH]/c1=C\c1[nH]c(C)cc1C [Obatoclax Mesylate],0.914,0.907,0.894,0.921,0.88,,1.01,1,0.819,0.975,0.917,0.921,0.977,1.01,1.05,1.17,1.31,1.42,0.935,0.93,0.916,0.96,0.997,1.02,1.21,1.78,2.14 (active)
